Measurements from PubChem BioAssay (NCATS).
Results filed as inconclusive are left out. Activity calls are given as the source filed them. Calls follow the shape of the dose curve; as a rule, active = well fitted curve in the direction sought with a large enough effect; inconclusive = small, poorly fitted or top-dose-only effect, or another doubt; inactive = no such curve, though single readings can be large; an effect the other way counts as inactive or inconclusive.

Tests used:
[1] = Primary redox qHTS assay for identification of artifact compounds. (AID 1845223)
Summary of the method: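 Redox-cycling detection via DTT (250 uM final) oxidation coupled to Amplex Red (25 uM)/HRP (250 mU/mL) in HBSS. 15 min preincubation plus 30 min after DTT, room temperature. Ex/Em 525/598 nm; 4-parameter Hill fit against DMSO and 10 uM DA3003.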

[2] = Quantitative High-Throughput drug screen in 47 multiple myeloma cell lines against the NCATS MIPE library collection: FR4_PLB cell viability assay (AID 1918924; also: nearly all actives have a fitted effect of over 35% in size; also: potency is read from the fitted curve at half-maximal effect)
Summary of the method: (§1)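 We plated 500 myeloma cells per well, pinned in MIPE 4.0 compounds, and incubated for 48 hours at 37C. ATP was then quantified with CellTiter-Glo, with DMSO and media-only wells defining 100% and 0%.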

[3] = Quantitative High-Throughput drug screen in 47 multiple myeloma cell lines against the NCATS MIPE library collection: Delta47_JCRB cell viability assay (AID 1918925; also: nearly all actives have a fitted effect of over 45% in size; also: potency is read from the fitted curve at half-maximal effect)
Summary of the method: (§2)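 Primary qHTS used for cherry-picking: cells at 500/well, library compounds for 48 h (37C, 5% CO2), luminescent ATP assay.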

[4] = Quantitative High-Throughput drug screen in 47 multiple myeloma cell lines against the NCATS MIPE library collection: EJM_DSMZ cell viability assay (AID 1918926; also: nearly all actives have a fitted effect of over 30% in size; also: potency is read from the fitted curve at half-maximal effect)
Summary of the method: as §2

[5] = Quantitative High-Throughput drug screen in 47 multiple myeloma cell lines against the NCATS MIPE library collection: AMO1_DSMZ cell viability assay (AID 1918927; also: nearly all actives have a fitted effect of over 30% in size; also: potency is read from the fitted curve at half-maximal effect)
Summary of the method: as §2

[6] = Quantitative High-Throughput drug screen in 47 multiple myeloma cell lines against the NCATS MIPE library collection: ARP1_JJKsccF8 cell viability assay (AID 1918928; also: nearly all actives have a fitted effect of over 40% in size; also: potency is read from the fitted curve at half-maximal effect)
Summary of the method: (§3)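 Cell viability inhibition in this qHTS is measured via ATP content (CellTiter-Glo) after 48 h drug exposure at 37 °C. Wells hold 500 cells; DMSO-treated wells define 100% and medium-only wells 0%.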

[7] = Quantitative High-Throughput drug screen in 47 multiple myeloma cell lines against the NCATS MIPE library collection: ARD_JJKsccE7 cell viability assay (AID 1918929; also: potency is read from the fitted curve at half-maximal effect)
Summary of the method: as §2

[8] = Quantitative High-Throughput drug screen in 47 multiple myeloma cell lines against the NCATS MIPE library collection: KMM1_JCRB cell viability assay (AID 1918960); also: nearly all actives have a fitted effect of over 30% in size; also: potency is read from the fitted curve at half-maximal effect
Summary of the method: as §3

[9] = Quantitative High-Throughput drug screen in 47 multiple myeloma cell lines against the NCATS MIPE library collection: Karpas417_ECACC cell viability assay (AID 1918961); conditions: Karpas417 myeloma viability, CellTiter-Glo ATP luminescence, 48 h; viability (% of DMSO): at 45.8 µM (top of the series); also: potency is read from the fitted curve at half-maximal effect
Summary of the method: (§4)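 Viability readout: CellTiter-Glo luminescence following 5 min room-temperature incubation with reagent. Prior exposure: 48 h, 37C, humidified 5% CO2, 500 cells per well.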

[10] = Quantitative High-Throughput drug screen in 47 multiple myeloma cell lines against the NCATS MIPE library collection: KHM11_PLB cell viability assay (AID 1918962); also: nearly all actives have a fitted effect of over 35% in size; also: potency is read from the fitted curve at half-maximal effect
Summary of the method: as §1

[11] = Quantitative High-Throughput drug screen in 47 multiple myeloma cell lines against the NCATS MIPE library collection: JIM3_ECACC cell viability assay (AID 1918963; also: nearly all actives have a fitted effect of over 35% in size; also: potency is read from the fitted curve at half-maximal effect)
Summary of the method: as §1

[12] = Quantitative High-Throughput drug screen in 47 multiple myeloma cell lines against the NCATS MIPE library collection: INA6_PLB cell viability assay (AID 1918965; also: nearly all actives have a fitted effect of over 55% in size; also: potency is read from the fitted curve at half-maximal effect)
Summary of the method: as §4

[13] = Quantitative High-Throughput drug screen in 47 multiple myeloma cell lines against the NCATS MIPE library collection: JJN3_DSMZ cell viability assay (AID 1918966; also: nearly all actives have a fitted effect of over 50% in size; also: potency is read from the fitted curve at half-maximal effect)
Summary of the method: as §2

[14] = Quantitative High-Throughput drug screen in 47 multiple myeloma cell lines against the NCATS MIPE library collection: Karpas25_ECACC cell viability assay (AID 1918968; also: nearly all actives have a fitted effect of over 35% in size; also: potency is read from the fitted curve at half-maximal effect)
Summary of the method: as §2

[15] = Quantitative High-Throughput drug screen in 47 multiple myeloma cell lines against the NCATS MIPE library collection: KMS12BM_JCRB cell viability assay (AID 1918971); also: nearly all actives have a fitted effect of over 35% in size; also: potency is read from the fitted curve at half-maximal effect
Summary of the method: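 CellTiter-Glo luminescence (ATP) after 48 h compound exposure, 37C/5% CO2; 500 cells/well; MIPE 4.0 approved/investigational drugs pinned in; DMSO = 100%, media only = 0% viability.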

[16] = Quantitative High-Throughput drug screen in 47 multiple myeloma cell lines against the NCATS MIPE library collection: KMS12PE_JCRB cell viability assay (AID 1918972); also: potency is read from the fitted curve at half-maximal effect; nearly all actives have a fitted effect of over 30% in size
Summary of the method: as §4

[17] = Quantitative High-Throughput drug screen in 47 multiple myeloma cell lines against the NCATS MIPE library collection: Karpas620_DSMZ cell viability assay (AID 1918959); also: nearly all actives have a fitted effect of over 30% in size; also: potency is read from the fitted curve at half-maximal effect
Summary of the method: as §1

[18] = Quantitative High-Throughput drug screen in 47 multiple myeloma cell lines against the NCATS MIPE library collection: JIM1_ECACC cell viability assay (AID 1918964; also: potency is read from the fitted curve at half-maximal effect)
Summary of the method: as §2

[19] = Quantitative High-Throughput drug screen in 47 multiple myeloma cell lines against the NCATS MIPE library collection: H1112_PLB cell viability assay (AID 1918967; also: nearly all actives have a fitted effect of over 30% in size; also: potency is read from the fitted curve at half-maximal effect)
Summary of the method: as §2

[20] = Quantitative High-Throughput drug screen in 47 multiple myeloma cell lines against the NCATS MIPE library collection: KMS27_JCRB cell viability assay (AID 1918970)
Summary of the method: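 ATP-based viability (CellTiter-Glo luminescence) is measured in cells treated 48 h with approved and investigational drugs at 37 °C. Controls are DMSO-only wells for full viability and media-only wells for none.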

| Compound | Potency [1] | Potency [2] | Potency [3] | Potency [4] | Potency [5] | Potency [6] | Potency [7] | Potency [8] | Potency [9] | Potency [10] | Potency [11] | Potency [12] | Potency [13] | Potency [14] | Potency [15] | Potency [16] | Potency [17] | Potency [18] | Potency [19] | Potency [20] |
| --- | --- | --- | --- | --- | --- | --- | --- | --- | --- | --- | --- | --- | --- | --- | --- | --- | --- | --- | --- | --- |
| CC[C@@H]1C(=O)N(C)c2cnc(Nc3ccc(C(=O)NC4CCC(N5CCN(CC6CC6)CC5)CC4)cc3OC)nc2N1C(C)C (stereo not given in full) | inactive | 0.059 µM (active) | 1.48 µM (active) | 0.743 µM (active) | 0.118 µM (active) | 0.132 µM (active) | 0.0833 µM (active) | 0.0526 µM (active) | 3.32 µM (active) | 8.33 µM (active) | 0.0418 µM (active) | 0.187 µM (active) | 2.64 µM (active) | 5.26 µM (active) | 0.0743 µM (active) | 2.96 µM (active) |  |  |  |  |
| CC(C)c1cc(C(=O)N2Cc3ccc(CN4CCN(C)CC4)cc3C2)c(O)cc1O | inactive | 0.296 µM (active) | 0.296 µM (active) | 1.48 µM (active) | 0.132 µM (active) | 0.209 µM (active) | 0.0935 µM (active) | 0.105 µM (active) |  | 0.0935 µM (active) | 0.187 µM (active) | 0.118 µM (active) | 0.209 µM (active) | 0.166 µM (active) | 0.264 µM (active) | 0.118 µM (active) | 0.166 µM (active) | 0.0743 µM (active) | 5.26 µM (active) | 0.132 µM (active) |
| COc1ccc(C(=O)CC2(O)C(=O)Nc3c(Cl)ccc(Cl)c32)cc1 (stereo not given) | inactive | 0.833 µM (active) | 3.72 µM (active) | 3.32 µM (active) | 0.526 µM (active) | 3.72 µM (active) | 1.32 µM (active) | 1.18 µM (active) |  | inactive | 2.35 µM (active) | 2.35 µM (active) | 6.62 µM (active) | 5.26 µM (active) | 2.09 µM (active) | 1.32 µM (active) |  | 1.05 µM (active) | 13.2 µM (active) | 1.05 µM (active) |
| CN1CCC(CNc2ccc3ncc(-c4cccc(OC(F)(F)F)c4)n3n2)CC1 | inactive | 18.7 µM (active) | 4.69 µM (active) | 26.4 µM (active) | 13.2 µM (active) | 13.2 µM (active) | 11.8 µM (active) | 16.6 µM (active) | 10.5 µM (active) | 6.62 µM (active) | 9.35 µM (active) | 4.69 µM (active) |  | 7.43 µM (active) | 20.9 µM (active) | 7.43 µM (active) | 10.5 µM (active) | 8.33 µM (active) | 8.33 µM (active) | 14.8 µM (active) |
| c1nc2nc(Nc3ccc(N4CCOCC4)cc3)nc(NC3CCCCC3)c2[nH]1 | inactive | 26.4 µM (active) | 6.62 µM (active) | 14.8 µM (active) | 4.69 µM (active) | 14.8 µM (active) | 3.32 µM (active) | 4.69 µM (active) | 0.743 µM (active) | 14.8 µM (active) | 3.72 µM (active) | 2.96 µM (active) | 18.7 µM (active) |  | 20.9 µM (active) | 1.66 µM (active) | 6.62 µM (active) |  | 5.9 µM (active) | 5.9 µM (active) |
| Cc1ccc(C(N)=O)cc1Nc1nccc(-c2cn(C(C)C)c3cnccc23)n1 | inactive | 9.35 µM (active) | 3.32 µM (active) | 7.43 µM (active) | 2.64 µM (active) | 6.62 µM (active) | 3.72 µM (active) | 4.18 µM (active) | 2.96 µM (active) | 3.32 µM (active) | 5.26 µM (active) | 2.64 µM (active) | 4.69 µM (active) | 3.72 µM (active) | 16.6 µM (active) | 5.9 µM (active) | 6.62 µM (active) | 2.35 µM (active) | 3.32 µM (active) | 3.32 µM (active) |
| CC1COC2(CCN(c3nc(=O)c4cc(C(F)(F)F)cc([N+](=O)[O-])c4s3)CC2)O1 (stereo not given) | inactive | inactive | inactive | inactive | inactive | inactive | inactive | inactive |  |  | inactive | inactive | inactive | inactive | inactive |  | inactive | inactive | inactive |  |
| COc1cccc2c(NCc3ccccc3)nc(-n3c(N)nc4ccccc43)nc12 | inactive | 6.62 µM (active) | 2.96 µM (active) | 6.62 µM (active) | 1.05 µM (active) | 7.43 µM (active) | 4.69 µM (active) | 1.66 µM (active) |  | 3.32 µM (active) | 2.96 µM (active) | 3.72 µM (active) | 6.62 µM (active) | 2.64 µM (active) | 9.35 µM (active) | 2.35 µM (active) | 1.48 µM (active) | 1.87 µM (active) | 7.43 µM (active) | 1.05 µM (active) |
